Data: article PMC7826789 (International Journal of Molecular Sciences, 2021)

System: TAOK3
Settings: Compound Concentration (nM):1000
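Note: KINOMEscan scanMAX binding as percent activity remaining versus control; lower means stronger binding.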

| Structure (SMILES) | Percent Control [%] |
| --- | --- |
| COc1cc(C=NNc2ncnc3c2cnn3-c2ccccc2)ccc1O [GW513184X] | 95 |
| CCS(=O)(=O)c1ccc(OC)c(Nc2ncc(-c3cccc(OC)c3)o2)c1 [GW580509X] | 100 |
| Cl.O=C(Nc1ccc(Oc2ccc3[nH]c(NC(=O)c4ccco4)nc3c2)cc1)Nc1cc(C(F)(F)F)ccc1F [GW683134A] | 100 |
| CN1CCN(C(=O)c2ccc(NC(=O)Nc3ccc(N(C)c4ccnc(Nc5ccc(CS(C)(=O)=O)cc5)n4)cc3)cc2)CC1.Cl [GW830263A] | 83 |
| COc1cc(N2CCN(C(C)C)CC2)ccc1Nc1nc(Nc2ccc(F)cc2C(=O)NC[C@@H](O)CO)c2cc[nH]c2n1 [GSK1392956A] | 100 |
| C[C@@H](Oc1cc(-n2cnc3ccc(OC4CCN(C)CC4)cc32)sc1C(N)=O)c1ccccc1Cl [GSK579289A] | 79 |
| COc1ccc2cc(-c3c(-c4ccncc4)nc(-c4ccc(S(C)(=O)=O)cc4C)n3C)ccc2c1 [SB-633825] | 74 |
| COC(=O)Nc1nc2ccc(Oc3ccc(NC(=O)Nc4cc(C(F)(F)F)ccc4F)cc3)cc2s1.Cl [GW693917A] | 93 |
| CN(C)CCNC(=O)Nc1ccc(N(C)c2ccnc(Nc3ccc(CS(C)(=O)=O)cc3)n2)cc1.Cl [GW830900A] | 89 |
| COc1cc(/C=N/Nc2ncnc3[nH]ncc23)ccc1O [GW578748X] | 77 |
| COc1cc2ncn(-c3cc(O[C@H](C)c4ccccc4Cl)c(C(N)=O)s3)c2cc1OC [GSK237701A] | 71 |
| CN(C)c1cc2c(Nc3ccc4c(cnn4Cc4ccccc4)c3)ncnc2cn1 [GW282974X] | 100 |
| Cl.O=S1CCN(Cc2ccc(-c3ccc4ncnc(Nc5ccc(OCc6ccccc6)c(F)c5)c4c3)o2)CC1 [GW576924A] | 100 |
| CCc1ccc(Oc2nccc(-c3c(-c4ccc(F)cc4)ncn3C3CCNCC3)n2)cc1 [SB-242719] | 95 |
| Nc1ncnc2occ(-c3ccc(NC(=O)Nc4cc(C(F)(F)F)ccc4F)cc3)c12 [GW770249X] | 74 |
| Cl.O=C(O[C@H]1CN[C@H](C#Cc2cc3ncnc(Nc4ccc5c(cnn5Cc5ccccc5)c4)c3s2)C1)N1CCOCC1 [GSK200398A] | 100 |
| Cl.c1ccc(Cc2nc3ccc(Nc4ncnc5ccccc45)cc3[nH]2)cc1 [GR269666A] | 100 |
| COc1ccc2c(-c3ccnc(Nc4cccc(OC(F)(F)F)c4)n3)cnn2n1 [GW810372X] | 100 |
| COc1cccc(-c2c[nH]c3c(N/N=C/c4ccncc4)ncnc23)c1 [GW814408X] | 32 |
| CCn1c(-c2nonc2N)nc2c(C#CC(C)(C)O)nc(OCCNC)cc21.Cl [GSK949675] | 90 |

| Structure (SMILES) | Percent Control [%] |
| --- | --- |
| NS(=O)(=O)c1ccc(Nc2ncc(-c3ccccc3)o2)cc1 [GW572399X] | 86 |
| COc1ccc(COc2ccc(Cc3cnc(N)nc3N)cc2OC)cc1 [GW632580X] | 100 |
| CC(C)COC(=O)c1ccc2c(c1)/C(=C/Nc1ccc(S(N)(=O)=O)cc1)C(=O)N2 [GW416981X] | 99 |
| Cl.O=C(Nc1ccc(Oc2ccc3[nH]c(NC(=O)c4ccccc4)nc3c2)cc1)Nc1cc(C(F)(F)F)ccc1F [GW709042A] | 98 |
| COc1cccc(-n2ncc3c(N/N=C/c4ccncc4)ncnc32)c1 [GW784752X] | 91 |
| NS(=O)(=O)c1ccc(N/N=C2\C(=O)Nc3ccc(Cl)cc32)cc1 [GW280670X] | 100 |
| O=C(Nc1n[nH]c2nc(-c3ccc(O)cc3)c(Br)cc12)C1CC1 [SB-725317] | 2.6 |
| CC1=C(C(=O)Nc2ccc3[nH]ncc3c2)C(c2ccc3ccccc3c2)CC(=O)N1 (stereo not shown) [GSK270822A] | 93 |
| Cc1cc(O)cc(C)c1/C=C/c1cncc(C(N)=O)c1 [GW435821X] | 98 |
| NS(=O)(=O)c1ccc(N/N=C2\C(=O)Nc3ccc(C(=O)NCc4ccncc4)cc32)cc1 [GW300657X] | 100 |
| C/C(Nc1ccc(S(N)(=O)=O)cc1)=C1/C(=O)Nc2ccccc21 [GW335962X] | 94 |
| CC1=C(C(=O)Nc2ccc3[nH]ncc3c2)C(c2ccc(Cl)c(Cl)c2)CC(=O)N1 (stereo not shown) [GSK299115A] | 81 |
| CCS(=O)(=O)c1ccc(OC)c(Nc2ncc(-c3cccc(F)c3)o2)c1 [GW621970X] | 100 |
| COc1ccccc1-c1cc(/C=C2\C(=O)Nc3ncc(Br)cc32)cc(Br)c1O [GW442130X] | 89 |
| NS(=O)(=O)c1ccc(N/N=C2\C(=O)Nc3ccc(C(=O)NCCc4c[nH]cn4)cc32)cc1 [GW300660X] | 86 |
| O=C1Nc2ccc(C(=O)c3ccco3)cc2C1=Cc1cc(Cl)c(O)c(Cl)c1 [GW406108X] | 85 |
| COc1cc(C)c(N(C)C(=O)CN(C)C)cc1Nc1nc(Nc2cccc(F)c2C(N)=O)c2cc[nH]c2n1 [GSK2219385] | 100 |
| NS(=O)(=O)c1ccc(N/N=C2\C(=O)Nc3ccc(-c4cnco4)cc32)cc1 [GW276655] | 98 |
| COc1ccc2[nH]c3c4[nH]c5ccc(OC)cc5c4c4c(c3c2c1)C(=O)NC4=O [GW296115X] | 96 |
| COc1cc2ncnc(Nc3ccc4c(cnn4Cc4ccccc4)c3)c2cc1OC.Cl [GW282449A] | 100 |
